Data as given in PubChem BioAssay (NCATS).
Results filed as inconclusive are left out. The source made the active and inactive calls. Calls come from the whole dose curve; as a rule, active = well fitted curve in the direction sought with a large enough effect; inconclusive = small, poorly fitted or top-dose-only effect, or another doubt; inactive = no such curve, though single readings can be large; an effect the other way counts as inactive or inconclusive.

How the values were obtained:
[1] = KB-8-5-11 Cancer Cell Toxicity qHTS against the NCATS CANVASS Library (AID 1347364); conditions: outcome: dose series up to 46.1 µM; note: nearly all actives have a fitted effect of over 75% in size
In short: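 Natural products were titrated in 11 points onto KB-8-5-11 cells, 500 per well, and cytotoxicity was scored from CellTiter-Glo luminescence after 72 hr culture.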

[2] = SDT Cancer Cell Toxicity qHTS against the NCATS CANVASS Library (AID 1347365); conditions: outcome: dose series up to 46.1 µM; note: nearly all actives have a fitted effect of over 60% in size
In short: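 Dispense 500 SDT cells per well; pin-transfer compounds; incubate 72 hr at 37C, 5% CO2, 95% RH; add CellTiterGlo and read luminescence.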

[3] = KB-3-1 Cancer Cell Toxicity qHTS against the NCATS CANVASS Library (AID 1347366); note: series mostly up to about 46 µM; nearly all actives have a fitted effect of over 75% in size
In short: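 Seed KB-3-1 cells at 500/well in DMEM with 10% FBS, add compounds, incubate 72 hr at 37C and 5% CO2, then add CellTiter-Glo and read luminescence after 10 minutes.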

[4] = qHTS for ATAD5 Agonist screened against the NCATS CANVASS Library (AID 1347367);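 note: luciferase reporter driven by ATAD5 which rises upon DNA damage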
In short: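 Step one plated reporter cells and let them acclimate 5hr. Step two pinned compounds with MMS as positive and 0.46% DMSO as negative control. After 16hr incubation, fluorescence viability then luminescence were read.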

[5] = G06 Cancer Cell Toxicity qHTS against the NCATS CANVASS Library (AID 1347368); note: series mostly up to about 46 µM; nearly all actives have a fitted effect of over 60% in size
In short: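 Cytotoxicity toward canine glioma G06 cells is scored from cellular ATP via luminescence after 72 hr compound exposure at 500 cells/well.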

[6] = MCF7 Cancer Cell Toxicity qHTS against the NCATS CANVASS Library (AID 1347369); conditions: outcome: dose series up to 46 µM
In short: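 Cytotoxicity is measured by ATP content: MCF7 cells at 500 per well receive an 11-point compound series and, after 72 hr at 37C, are lysed with CellTiterGlo for luminescence.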

[7] = qHTS for ATAD5 Antagonist screened against the NCATS CANVASS Library (AID 1347370);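 note: HEK293T cells carrying an ATAD5 luciferase reporter co-treated with 10 µM 5-fluorouridine; series mostly up to about 46 µM; nearly all actives have a fitted effect of over 65% in size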
Source text: Natural products and their derivatives continue to be wellsprings of nascent therapeutic potential. However, many laboratories have limited resources for biological evaluation, leaving their previously isolated or synthesized compounds largely or completely untested. To address this issue, the Canvass library of natural products was assembled (https://tripod.nih.gov/canvass), in collaboration with academic and industry researchers, for quantitative high-throughput screening (qHTS) across a diverse set of cell-based and biochemical assays. […] The library was formatted into 1536-well plates and evaluated in 50 qHTS (in an 11-pnt concentration series) bioassays with broad scope of disease-relevant mechanisms. The resulting data set from 50 different assays was then systematically analyzed to identify overall trends and specific natural products with interesting biological activities. […] Luminescence intensity is proportional to ATAD5 expression. […]
ATAD5 Agonist assay protocol: 1. […] A first readout of fluorescence signal was acquired via the ViewLux (PerkinElmer) plate reader using filter sets for AFC (380-400nmEx/505Em) and 1 second exposure setting. […] 8.#A second readout of luminescence signal was acquired via the ViewLux plate reader using a clear emission filter, 10 second exposure setting.

[8] = J3T Cancer Cell Toxicity qHTS against the NCATS CANVASS Library (AID 1347371); conditions: outcome: dose series up to 46.1 µM
In short: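 Viability of the J3T glioma line from dog is scored by ATP luminescence after a 72 hr incubation with natural products.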

[9] = target: Nuclear receptor subfamily 1 group I member 3 (Homo sapiens) (UniProt Q14994); assay: qHTS for Constitutive Androstane Receptor (CAR) Antagonist screened against the NCATS CANVASS Library (AID 1347372);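 note: cells stimulated with 50 nM CITCO agonist so inhibition reflects antagonism; series mostly up to about 46 µM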
In short: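 HepG2 cells stably carrying hCAR and a CYP2B6-2.2kb luciferase reporter were exposed to compounds plus 50 nM CITCO for 24hr at 37C. CAR activity was read by ONE-Glo luminescence, with viability measured first by CellTiter-Fluor.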

[10] = target: Nuclear receptor subfamily 1 group I member 3 (Homo sapiens) (UniProt Q14994); assay: qHTS for Constitutive Androstane Receptor (CAR) Agonist screened against the NCATS CANVASS Library (AID 1347373);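 note: every well also contained 1.5 µM PK11195 alongside the test compound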
In short: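 CAR agonism is scored as CYP2B6-promoter luciferase induction in a double-stable transfected HepG2 line, where 1.5uM PK11195 is included in each well. Compounds were tested over a 24hr exposure.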

Measured: outcome

Nuclear receptor subfamily 1 group I member 3 (Homo sapiens), sequence (Q14994 whole entry, looked up): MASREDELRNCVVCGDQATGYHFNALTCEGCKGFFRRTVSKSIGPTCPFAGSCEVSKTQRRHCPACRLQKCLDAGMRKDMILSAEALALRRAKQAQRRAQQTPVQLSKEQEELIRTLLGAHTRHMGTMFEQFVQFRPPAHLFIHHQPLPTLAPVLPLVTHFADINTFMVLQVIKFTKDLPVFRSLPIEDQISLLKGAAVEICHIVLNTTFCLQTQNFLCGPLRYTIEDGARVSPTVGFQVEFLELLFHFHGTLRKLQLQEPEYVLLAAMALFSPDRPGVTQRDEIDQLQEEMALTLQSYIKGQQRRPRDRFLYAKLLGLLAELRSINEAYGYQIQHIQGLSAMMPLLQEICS

C/C=C/C=C/C(CC(=O)O)Nc1ccc(C=O)cc1 (centres undefined)
inactive: [1] | [2] | [3] | [4] | [5] | [6] | [7] | [8] | [9] | [10]

CC1=C2C(=O)O[C@@H](c3ccoc3)[C@]2(C)CCC1
inactive: [1] | [2] | [3] | [4] | [5] | [6] | [7] | [8] | [9]
